Reference: the supplement of paper PMC10723795
± gives the standard deviation of the averaged measurements.

System: CHON-002
Assay: nucleolar normality score relative to DMSO (fraction of DMSO control); RPE1 is a non-cancer human cell line; higher = more normal nucleoli (less nucleolar stress)
Protocol: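 Selected screen hits were validated in hTERT lines (BJ5TA, CHON-002, RPE1) and cancer lines (DLD1, HCT116). Cells were immunostained for nucleolin and UBF and the nucleolar normality score was measured per field of view, with 4 fields per drug. Scores are normalized to each cell line's own DMSO control. Dose and time are not stated for this panel.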

Structure (SMILES) | nucleolar normality score
Cc1cnc(CNC(=O)c2c(=O)c3ccc(N4CCCN(C)CC4)nc3n3c2sc2ccccc23)cn1 | 0.487 ± 0.11
COC[C@H](NC(=O)c1cnc(C)s1)C(=O)N[C@@H](COC)C(=O)N[C@@H](Cc1ccccc1)C(=O)[C@@]1(C)CO1 [Oprozomib] | 0.548 ± 0.036
CC(C)c1c2cc(-c3ccnc(NC4CCC(NC5CCOCC5)CC4)n3)ccc2nn1C (configuration not stated) | 0.281 ± 0.015
CC(C)c1cc(C(=O)N2Cc3ccc(CN4CCN(C)CC4)cc3C2)c(O)cc1O [Onalespib] | 0.383 ± 0.023
CN1CC[C@H](c2c(O)cc(O)c3c(=O)cc(-c4ccccc4Cl)oc23)[C@H](O)C1 [Flavopiridol] | 0.181 ± 0.013
CN(C)CCNC(=O)c1cccn2c(=O)c3cc4ccccc4cc3nc12 | 0.0829 ± 0.03
CCc1cnn2c(NCc3ccc[n+]([O-])c3)cc(N3CCCC[C@H]3CCO)nc12 [Dinaciclib] | 0.201 ± 0.018
Cc1nc(-c2cn3c(n2)-c2ccc(-c4cnn(C(C)(C)C(N)=O)c4)cc2OCC3)n(C(C)C)n1 [Taselisib] | 0.444 ± 0.044
CC(C)n1nc(-c2ccc3oc(N)nc3c2)c2c(N)ncnc21 [Sapanisertib] | 0.4 ± 0.023
CC(C)C[C@H](NC(=O)[C@H](CCc1ccccc1)NC(=O)CN1CCOCC1)C(=O)N[C@@H](Cc1ccccc1)C(=O)N[C@@H](CC(C)C)C(=O)[C@@]1(C)CO1 [Carfilzomib] | 0.453 ± 0.025
C=CCNC1=C2C[C@@H](C)C[C@H](OC)[C@H](O)[C@@H](C)/C=C(\C)[C@H](OC(N)=O)[C@@H](OC)/C=C\C=C(/C)C(=O)NC(=CC1=O)C2=O | 0.408 ± 0.035
COc1cccc2c1C(=O)c1c(O)c3c(c(O)c1C2=O)C[C@@](O)(C(=O)CO)C[C@@H]3O[C@H]1C[C@H](N)[C@H](O)[C@H](C)O1 [Doxorubicin] | 0.182 ± 0.039
